Measurements published in PubChem BioAssay (EPA / NIEHS).
Records with an inconclusive call do not appear. Where a structure was tested more than once in an assay, its records may differ in their call. Activity calls are given as the source filed them. The calls were made as follows, unless noted: active = hit-call score of the fitted dose curve at least 0.9, where 1 is the maximum; inactive = score below 0.9.

Legend:
[1] = IUF_NPC2c_oligodendrocyte_migration_120hr: Leibniz Research Institute for Environmental Medicine (IUF) 120-hour Neural Progenitor Cell Migration Assay for Oligodendrocyte Migration (NPC2c) (AID 2284297);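 also: O4-positive oligodendrocyte migration distance divided by radial glia migration distance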
In short: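 Human fetal cortex-derived neural progenitor spheres (0.3 mm) were plated on poly-D-lysine/laminin in N2 differentiation medium and exposed to 7 concentrations for 120 h, with half-medium renewal at day 3. Oligodendrocyte migration distance was normalized to radial glia migration, relative to DMSO.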

[2] = IUF_NPC2a_radial_glia_migration_120hr: Leibniz Research Institute for Environmental Medicine (IUF) 120-hour Neural Progenitor Cell Migration Assay for Radial Glia Migration (NPC2a) (AID 2284298)
In short: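 Single 0.3 mm primary human fetal-cortex (GW 16-19) NPC spheres were plated on poly-D-lysine/laminin in N2 differentiation medium and exposed from day 0 for 120 h, half-medium refreshed day 3. Migration distance came from Hoechst nuclei-density imaging, relative to DMSO.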

[3] = IUF_NPC2a_radial_glia_migration_72hr: Leibniz Research Institute for Environmental Medicine (IUF) 72-hour Neural Progenitor Cell Migration Assay for Radial Glia Migration (NPC2a) (AID 2284299)
In short: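 Human fetal neural progenitor spheres (0.3 mm) plated on poly-D-lysine/laminin in N2 differentiation medium and exposed from day 0 at 7 concentrations; radial glia migration distance from sphere edge measured at 72 h on brightfield images, mean of four directions, vs DMSO.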

[4] = IUF_NPC2b_neuronal_migration_120hr: Leibniz Research Institute for Environmental Medicine (IUF) 120-hour Neural Progenitor Cell Migration Assay for Neuron Migration (NPC2b) (AID 2284300)
In short: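 Primary human fetal cortex neural progenitor spheres (0.3 mm) plated on poly-D-lysine/laminin in N2 differentiation medium, exposed 120 h with half-medium refresh at day 3. TUBB3-stained neuron distance from sphere core, normalized to radial glia migration, versus DMSO.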

[5] = IUF_NPC3_neuronal_differentiation_120hr: Leibniz Research Institute for Environmental Medicine (IUF) 120-hour Neuronal Differentiation Assay (NPC3) (AID 2284301)
In short: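 Single 0.3 mm neurospheres from human fetal cortex were plated in differentiation medium containing test compound. Medium was half-replaced on day 3. After 120 h cells were fixed, immunostained and imaged, and neuronal fraction was scored against DMSO control.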

[6] = IUF_NPC4_neurite_length_120hr: Leibniz Research Institute for Environmental Medicine (IUF) 120-hour Neuronal Morphology Assay for Neurite Length (NPC4) (AID 2284302)
In short: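 Read-out is mean neurite length in µm of TUBB3-positive neurons, skeletonized from high-content fluorescence images after 120 h. Single 0.3 mm primary human neural progenitor spheres differentiated on poly-D-lysine/laminin under continuous compound exposure; DMSO was baseline.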

[7] = IUF_NPC4_neurite_area_120hr: Leibniz Research Institute for Environmental Medicine (IUF) 120-hour Neuronal Morphology Assay for Neurite Area (NPC4) (AID 2284305; active = hit-call score of the fitted dose curve at least 0.9, where 1 is the maximum)
In short: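 Neurite area is read out as the mean pixel area, excluding nuclei, of skeletonized TUBB3-positive neurons imaged after 120 h. Primary human neural progenitor spheres differentiated on poly-D-lysine/laminin with compound present from day 0. Activity was referenced to DMSO controls.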

[8] = IUF_NPC2-5_cytotoxicity_72hr: Cytotoxicity Assessment at 72 hours in the Leibniz Research Institute for Environmental Medicine (IUF) Neural Progenitor Cell Migration and Differentiation Assay for Cytotoxicity (NPC2-5) (AID 2284306; active = hit-call score of the fitted dose curve at least 0.9, where 1 is the maximum;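 also: LDH release into supernatant measured by resorufin fluorescence marking membrane damage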)
In short: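 Membrane integrity loss was scored from fluorescence (RFU) of resorufin generated by LDH in culture supernatant, 72 h after dosing. Differentiating human progenitor spheres received seven serial compound concentrations alongside a solvent control.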

[9] = IUF_NPC2-5_cytotoxicity_120hr: Cytotoxicity Assessment at 120 hours in the Leibniz Research Institute for Environmental Medicine (IUF) Neural Progenitor Cell Migration and Differentiation Assay (NPC2-5) (AID 2284307; active = hit-call score of the fitted dose curve at least 0.9, where 1 is the maximum;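 as to AC50: LDH released into supernatant as membrane damage marker via resorufin fluorescence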)
In short: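 Human fetal neural progenitor spheres (0.3 mm, GW 16-19 cortex) were plated on poly-D-lysine/laminin in N2 differentiation medium and exposed for 120 h, with half-medium refresh at day 3. LDH release into supernatant was read by resorufin fluorescence.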

[10] = IUF_NPC2-5_cell_number_120hr: Cell Number Assessment at 120 hours in the Leibniz Research Institute for Environmental Medicine (IUF) Neural Progenitor Cell Migration and Differentiation Assay (NPC2-5) (AID 2284308);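 also: count of Hoechst-stained nuclei in migration zone around plated human neural progenitor spheres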
In short: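 Primary human fetal neural progenitor spheres (GW 16-19, 0.3 mm) plated on poly-D-lysine/laminin in N2 differentiation medium, exposed from day 0 for 120 h with half-medium refresh at day 3; Hoechst-positive nuclei counted in migration area versus DMSO control.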

[11] = IUF_NPC2-5_viability_120hr: Viability Assessment at 120 hours in the Leibniz Research Institute for Environmental Medicine (IUF) Neural Progenitor Cell Migration and Differentiation Assay (NPC2-5) (AID 2284312)
In short: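 Alamar blue resorufin fluorescence read after 5 days of differentiation, with compound present from day 0 and replenished at day 3. Primary hNPC spheres on laminin-coated plates, 37C; seven concentrations plus solvent control, fitted against DMSO.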

[12] = IUF_NPC1_cytotoxicity_72hr: Cytotoxicity Assessment at 72 hours in the Leibniz Research Institute for Environmental Medicine (IUF) Neural Progenitor Cell Proliferation Assay (NPC1) (AID 2284332; active = hit-call score of the fitted dose curve at least 0.9, where 1 is the maximum;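 also: rising LDH signal means more cytotoxicity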)
In short: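 Human fetal neural progenitor spheres (0.3 mm) in EGF/FGF proliferation medium, 37C, exposed 72 h without renewal. LDH release in supernatant read by resorufin fluorescence; gain of signal scored relative to dynamic range.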

[13] = read-out: Vascular cell adhesion molecule 1 (VCAM1), VCAM1 (gene 7412); assay: BSK_BF4T_VCAM1: BioMAP Diversity Plus: BF4T Assay for Vascular cell adhesion molecule 1 (VCAM1) Biomarker Activity (AID 2284249); conditions: primary human bronchial epithelial cells with fibroblasts
In short: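 Human bronchial epithelial cell and dermal fibroblast co-culture exposed 24 h. VCAM-1 measured by ELISA; parallel SRB total-protein staining for cytotoxicity. Fitted in positive direction relative to DMSO.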

[14] = read-out: Interleukin-8 (IL8), CXCL8 (gene 3576); assay: BSK_BF4T_IL8: BioMAP Diversity Plus: BF4T Assay for Interleukin-8 (IL8) Biomarker Activity (AID 2284263); conditions: primary human bronchial epithelial cells with fibroblasts
In short: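 Human bronchial epithelial cells with dermal fibroblasts co-culture; IL-8 measured by ELISA 24 hours after dosing, fitted vs DMSO. Cytotoxicity tracked in parallel cultures by SRB total-protein staining.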

[15] = read-out: Interleukin-8 (IL8), CXCL8 (gene 3576); assay: BSK_IMphg_IL8: BioMAP Diversity Plus: IMphg Assay for Interleukin-8 (IL8) Biomarker Activity (AID 2284277); conditions: primary human endothelial cells with macrophages
In short: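 Co-culture of human venular endothelial cells and macrophages exposed to chemicals for 24 h; IL-8 quantified by ELISA and compared against the DMSO baseline, with SRB total-protein staining in parallel cultures for cytotoxicity.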

[16] = read-out: Interleukin-1 alpha (IL1a), IL1A (gene 3552); assay: BSK_IMphg_IL1a: BioMAP Diversity Plus: IMphg Assay for Interleukin-1 alpha (IL1a) Biomarker Activity (AID 2284290); conditions: primary human endothelial cells with macrophages
In short: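 Human venular endothelial cells co-cultured with macrophages, IMphg system. IL-1α is measured by ELISA 24 h after dosing and fitted in the positive direction against DMSO. Cytotoxicity is assessed by SRB staining of parallel cultures.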

[17] = biological target: D(1A) dopamine receptor (Homo sapiens) (UniProt P21728); assay: NVS_GPCR_hDRD1: NovaScreen (NVS) G Protein-Coupled Receptor Assay for human Dopamine Receptor D1 (DRD1) (AID 2283269; active = hit-call score of the fitted dose curve at least 0.9, where 1 is the maximum)
Sequence of D(1A) dopamine receptor (Homo sapiens) (P21728 whole entry, looked up): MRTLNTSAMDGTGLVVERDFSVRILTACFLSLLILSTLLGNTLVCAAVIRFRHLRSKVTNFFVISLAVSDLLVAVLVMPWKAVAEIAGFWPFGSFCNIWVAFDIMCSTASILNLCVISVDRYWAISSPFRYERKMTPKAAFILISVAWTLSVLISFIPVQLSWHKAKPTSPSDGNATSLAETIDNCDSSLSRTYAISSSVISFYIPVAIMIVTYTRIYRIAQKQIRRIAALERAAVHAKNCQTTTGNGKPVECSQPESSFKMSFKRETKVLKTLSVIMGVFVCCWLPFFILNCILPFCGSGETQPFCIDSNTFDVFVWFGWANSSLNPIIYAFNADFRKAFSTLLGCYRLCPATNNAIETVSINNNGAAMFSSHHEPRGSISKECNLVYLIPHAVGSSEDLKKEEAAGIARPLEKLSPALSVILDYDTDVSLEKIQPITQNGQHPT
In short: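 Cell-free competition with radioligand, filter-trapped and scintillation-counted 1 h post-dose, using HEK293-derived human D1 preparation. Duplicate single-point testing at 25 uM first, then concentration series for actives; DMSO served as baseline, loss-of-signal scored.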

[18] = biological target: human Retinoic Acid Receptor beta (RARb), RARB (gene 5915) (UniProt P10826); assay: ATG_RARb_TRANS: Attagene TRANS-FACTORIAL HepG2 Assay for human Retinoic Acid Receptor beta (AID 2283004; active = hit-call score of the fitted dose curve at least 0.9, where 1 is the maximum)
Sequence of human Retinoic Acid Receptor beta (RARb), RARB (gene 5915) (P10826 whole entry, looked up, the tested form may be a part): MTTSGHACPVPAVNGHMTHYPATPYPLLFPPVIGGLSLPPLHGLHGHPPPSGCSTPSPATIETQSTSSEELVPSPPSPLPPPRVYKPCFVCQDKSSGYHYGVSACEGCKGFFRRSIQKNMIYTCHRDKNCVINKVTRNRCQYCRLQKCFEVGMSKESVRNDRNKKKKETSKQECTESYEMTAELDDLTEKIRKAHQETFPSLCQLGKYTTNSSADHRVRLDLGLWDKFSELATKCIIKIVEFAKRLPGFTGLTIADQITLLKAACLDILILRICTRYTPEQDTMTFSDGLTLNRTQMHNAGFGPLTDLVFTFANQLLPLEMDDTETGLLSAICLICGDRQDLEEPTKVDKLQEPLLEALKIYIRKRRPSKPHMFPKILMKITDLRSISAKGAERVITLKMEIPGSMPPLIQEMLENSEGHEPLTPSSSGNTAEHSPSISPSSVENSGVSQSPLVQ
In short: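 HepG2 cells transiently transfected with multiplexed GAL4-UAS reporter units expressing chimeric NR–Gal4 fusions; 24 h compound exposure. Reporter mRNA quantified by RT-PCR, 6-FAM labelling, HpaI digestion and capillary electrophoresis; gain-of-signal fitted against DMSO baseline.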

[19] = CEETOX_H295R_11DCORT: CeeTox H295R High-throughput Steroidogenesis Assay for 11-Deoxycortisol (11DCORT) (AID 2283432); conditions: actives raise or lower the signal
In short: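 Human adrenal H295R cells were prestimulated with 10 uM forskolin for 48 h, then exposed to test chemical (0.1% DMSO final) for 48 h. Medium 11-deoxycortisol was quantified by MTBE extraction and HPLC-MS/MS; bidirectional fitting relative to DMSO.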

[20] = CEETOX_H295R_OHPREG: CeeTox H295R High-throughput Steroidogenesis Assay for OH-Pregnenolone (OHPREG) (AID 2283434); conditions: actives raise or lower the signal
In short: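 Hormone levels in spent medium were measured by tandem mass spectrometry following liquid-liquid extraction. Cells (H295R) had been forskolin-stimulated (10 uM, 48 h) before a 48 h chemical exposure at 0.1% DMSO, with activity fitted in both directions against DMSO.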

Measured: AC50

Oc1cccc2ccccc12
active: [9] 0.216 µM
inactive: [1] | [2] | [3] | [4] | [5] | [6] | [7] | [8] | [10] | [11] | [12]

OC(C(F)(F)F)(C(F)(F)F)C(O)(C(F)(F)F)C(F)(F)F
active: [13] 18.9 µM | [14] 0.218 µM | [15] 5.86 µM | [16] 7.66 µM
inactive: [13] | [14] | [15] | [16]

CC(=[OH+])/C=C(/C)[O-].CC(=[OH+])/C=C(/C)[O-].CC(=[OH+])/C=C(/C)[O-].[Fe]
inactive: [17]

O=C(Oc1ccccc1)c1ccccc1
inactive: [18]

c1ccc(CNc2ncnc3nc[nH]c23)cc1
inactive: [19] | [20]

CCCCCCCCCCCCCCCCCC[N+](C)(C)C
active: [18] 15.7 µM | [17] 2.53 µM

NC(N)=Nc1nc(CSCCC(N)=NS(N)(=O)=O)cs1
inactive: [1] | [2] | [3] | [4] | [5] | [6] | [7] | [8] | [9] | [10] | [11] | [12]

CCO[Si](CCCN)(OCC)OCC
inactive: [19] | [20]
